# In PubChem BioAssay (NCI):
# About 83,000 compounds went through this panel and 20% of them were active in at least one assay; those are over-represented in the sample as a whole.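 Interpretation: 100, growth as untreated; towards 0, rising growth inhibition; 0, no net growth; 0 to -100, cell death. Compounds scoring below 10 were considered active.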 A number with no mark means an inactive call. Activity calls are given as the source filed them.
# Tested on: MDA-MB-435 melanoma
# Experiment: NCI-60 one-dose screen, 48 h (100 = growth as untreated, 0 = no growth, -100 = all killed)
# Settings: 10 µM unless noted
# Protocol: Growth inhibition of the MDA-MB-435 human Melanoma tumor cell line is measured as a screen for anti-cancer activity. Cells are grown in 96 well plates and exposed to the test compound for 48 hours. Compounds are tested at a single concentration, which is 10^-5 M for most compounds. The reported endpoint is percent growth (GI% or GIPRCNT), where numbers from 0 - 100% represent growth inhibition, and numbers from -100% - 0 represent cell death. For example, a value of 40 represents 60% growth inhibition. A value of 0 means no net growth occurred over the course of the experiment. A value of -40 indicates 40% of cells at the beginning of the experiment died by the end of the experiment. A value of -100 means all cells are dead at the end of the experiment.
# NCI-60 Human Tumor Cell Lines Screen was performed using the standard one-dose NCI protocol, which is described in more detail at https://dtp.cancer.gov/discovery_development/nci-60/default.htm.
# Compounds with GIPRCNT values below 10 were considered active. Activity score was based on GIPRCNT using the following formula: […]
# Score is 0 for GIPRCNT values of 100 or above, 50 for GIPRCNT values of 0, and 100 for GIPRCNT values of -100.
row,SMILES,growth
1,CC(C)=CCC[C@](C)(O)[C@H]1CC[C@]2(C)[C@@H]1CC[C@@H]1[C@@]3(C)Cc4nccnc4C(C)(C)[C@@H]3CC[C@]12C,64.6%
2,C=CC(=O)NCc1ccc(Nc2nccc(-c3ccc(N4CCCC4)c(C#N)c3)n2)cc1,10.1%
3,O=C1/C(=C/c2ccc(-c3ccc(Br)cc3)o2)SC(=S)N1CCc1ccc(O)cc1,48.8%
4,CCOC(=O)c1c(NC(=O)c2ccc(C(C)C)cc2)sc2c(CN(C)C)c(O)ccc12,21.3%
5,Nc1c(C(=O)Nc2ccccc2Cl)sc2nc3c(cc12)C(O)CCC3 (stereo not given),1.93% (active)
6,CCn1cc(C(=O)N/N=C/c2cccs2)c(=O)c2cc(F)c(N3CCNC(C)C3)c(F)c21 (stereo not given),92.2%
7,O=C1c2c(c3c4ccccc4[nH]c3c3ccc4ccccc4c23)C(=O)N1CCN1CCCCC1,67.2%
8,CCOC(=O)c1cc(C(=O)c2cc(OC)c(OC)c(OC)c2)n2ccc(-c3ccncc3)cc12,106%
9,CCCC(=O)NC(c1ccc2c(c1)OCO2)c1ccc2cccnc2c1O (stereo not given),26.9%
10,Fc1cc2c(cc1Cl)N(c1ncnc3ccc(-c4cnc5[nH]ncc5c4)cc13)CC2,74.1%
11,O=C(O)c1ccc(-n2cc(/C=N/Nc3ccc(F)cc3)c(-c3cc4ccccc4oc3=O)n2)cc1,77.5%
12,CCOC(=O)C(=Cc1cccc(Cl)c1)C(=O)OCC,6.41% (active)
13,CCC(C)N(c1ccc(Cl)cc1)c1nc(-c2ccc(Br)cc2)cs1 (stereo not given),101%
14,CC1(C)CC[C@]2(C(=O)O)CC[C@]3(C)C(=CC[C@@H]4[C@@]5(C)C/C(=C/O)C(=O)C(C)(C)[C@@H]5CC[C@]43C)[C@@H]2C1,69.7%
15,CC(C)(C)n1cc(-c2ccnc(NCCNS(=O)(=O)c3cccc4ccccc34)c2)c(-c2cccc(F)c2)n1,-31.8% (active)
16,Cc1cc(N)c2cc(NC(=O)/C=C\c3ccccc3Cl)ccc2n1,-80.5% (active)
17,Cc1ccc2c3c(c(=O)[nH]c2c1)C1(C(C#N)=C(N)O3)c2cc(Br)ccc2-c2ccc(Br)cc21,42.8%
18,Cc1ccc(-n2c(=S)[nH]c3sc4c(c3c2=O)CCC(=O)C4)cc1,-33.3% (active)
19,COc1ccc(C(=O)Nc2ncc(Cc3ccc(F)cc3)s2)cc1,2.51% (active)
20,COC(=O)CCC(=O)C(=O)OC,29.2% [10 mM]

row,SMILES,growth
1,CC(=O)Nc1nc2ccc(NS(=O)(=O)c3cccc4c(N(C)C)cccc34)cc2[nH]1,-28.6% (active)
2,Cn1ccc2c3c(ccc21)CC3=O,106%
3,S=C(Nc1ccc(-c2nc(N3CCOCC3)c3cccn3n2)cc1)Nc1cccnc1,31.8%
4,O=C(Cn1cc(CN2C(=O)c3ccccc3S2(=O)=O)nn1)Nc1nc2ccccc2s1,112%
5,O=S(=O)(Nc1ccccc1)c1ccc(C2CC3(Cl)C(Cl)=C(Cl)C2(Cl)C3(Cl)Cl)cc1 (stereo not given),23.6%
6,CCN(c1ccc(Cl)cc1)c1nc(-c2ccc([N+](=O)[O-])cc2)cs1,103%
7,N=C(N)c1ccc(-c2ccc(-c3cc(Cl)cc(Cl)c3)o2)o1,-92.8% (active)
8,CN(C)c1ccc(Nc2cc(-c3cccc(OC(F)(F)F)c3)nc3ccc(N4CCCC4)cc23)cc1,-73.6% (active)
9,Cc1nc2sc(C(=O)Nc3cccc(Cl)c3C)c(N)c2cc1C(=O)c1ccccc1,-37.4% (active)
10,Cn1cc(-c2csc(-c3ccc(Cl)cc3)n2)c2cccnc21,-6.61% [100 µM] (active)
11,CC(C)OC(=O)c1ccc2[nH]c(O)c(C(=Nc3ccc(N(C)C(=O)CN4CCN(C)CC4)cc3)c3ccccc3)c2c1,-92.6% (active)
12,O=C(Nc1cccc([N+](=O)[O-])c1)c1cc2ccccc2cc1O,-1.29% (active)
13,COc1ccc(-c2nc(/C=C3\SC(=NCc4ccccc4)NC3=O)c3ccccn23)cc1,-4.34% (active)
14,O=C(CCc1nnc(Cn2cnc3nc[nH]c3c2=O)o1)c1nc2ncccc2[nH]1,99.5%
15,Nc1nc(=S)c2ncn(C3OC(COP(=O)(O)O)C(O)C3O)c2[nH]1 (stereo not given),15.5%
16,COc1cc2c(c(OC)c1OC)C(=O)CC(c1cccc(NC(=O)c3ccc(Br)cc3)c1)O2 (stereo not given),-18.3% (active)
17,CN1C(=O)N(C)C2Nn3c(s/c(=C\c4ccc(C(F)(F)F)cc4)c3=O)=NC21 (stereo not given),91.4%
18,Cc1ccc(-c2cc(-c3ccc(Cl)cc3)nc(NC(=O)c3cccnc3)n2)cc1,99.8%
19,CC(=O)n1nc(C(=O)OC(C)C)c2cc(C)c(C)cc21,98.6%
20,COc1cc(/C=C/C(=O)c2cccc(Nc3nc(Nc4ccccc4)nc(Nc4ccccc4)n3)c2)cc(OC)c1OC,68.8%
